Source: PubChem BioAssay (Broad Institute)
Hits are enriched below; roughly 2.5% of the tested compounds scored in any of these assays.
STAT3 SMM – STAT3 binders, primary screen, biochemical, small molecule microarray, single point, set 2 | hit rate 0.2% among 17,000 | AID 624138, 2012 | His-STAT3 binding, anti-His fluorescence | Signal transducer and activator of transcription 3 (Homo sapiens), P40763 | calls only;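 active means compounds whose four printed spots each show fluorescence over background unusually high for their array block, chance value under 7%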
mut p53 SMM – binders of human mutant p53, primary screen, biochemical, small molecule microarray, anti-GST fluorescence | calls only | hit rate 0.4% among 17,000 | mutant tumor protein p53 (GST-tagged), Homo sapiens | small molecule microarray binding;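 active means compounds whose four printed spots each glow above background more than chance allows, each with a p-value under 7%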
NFkB SMM – binders of NF-kB p50 subunit, primary screen, biochemical, small molecule microarray, anti-His fluorescence; anti-His fluorescence binding; calls only; hit rate 1.3% among 17,000; AID 624139, 2012;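 active means spot fluorescence over background significantly raised, with a chance value under 7% in all four replicate spots of the compound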;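 further: probe protein is his-tagged human p50 processed subunit at 1 µg/ml; raw spot fluorescence signals with no normalization applied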
Target sequence (P19838 1-433 limits assumed): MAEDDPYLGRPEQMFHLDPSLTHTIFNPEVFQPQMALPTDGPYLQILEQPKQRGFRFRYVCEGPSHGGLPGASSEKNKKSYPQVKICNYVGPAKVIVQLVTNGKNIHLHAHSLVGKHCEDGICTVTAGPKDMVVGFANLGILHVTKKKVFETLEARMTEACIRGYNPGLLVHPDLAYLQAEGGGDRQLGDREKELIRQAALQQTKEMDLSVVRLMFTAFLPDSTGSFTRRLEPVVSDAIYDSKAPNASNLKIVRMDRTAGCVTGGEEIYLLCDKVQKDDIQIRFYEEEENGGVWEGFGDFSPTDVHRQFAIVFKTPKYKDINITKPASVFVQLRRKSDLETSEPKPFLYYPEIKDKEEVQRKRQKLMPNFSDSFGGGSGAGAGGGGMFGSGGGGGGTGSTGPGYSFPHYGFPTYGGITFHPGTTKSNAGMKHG
Myc binder – binders of human c-Myc, primary screen, biochemical, small molecule microarray, anti-His fluorescence; His-c-Myc binding; calls only; hit rate 1.5% among 17,000; AID 624141, 2012;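 active means spot fluorescence over background with P-value below 7% in all four replicate spots, showing protein binding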;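 further: score is binary with 100 for all four spots passing and 0 otherwise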
Active calls of the source: *; i = inactive; . = no result given; + = active, no number.

SMILES	STAT3 SMM	mut p53 SMM	NFkB SMM	Myc binder
C[C@H]1CCCCO[C@H](CN(C)C(=O)Nc2ccc(C(F)(F)F)cc2)[C@@H](C)CN([C@@H](C)CO)C(=O)c2cc(NS(C)(=O)=O)ccc2O1	+	i	+	+
O=C1O[C@@H](c2ccccc2)[C@@H](c2ccccc2)N2[C@@H](c3ccc(OCCO)cc3)[C@]3(C(=O)Nc4ccccc43)[C@@H](C(=O)N3CCCCCCC3)[C@H]12	i	+	+	+
CC1(C)Cc2c(c(N3CCOCC3)nc3sc4c(=O)[nH]nnc4c23)CO1	i	i	i	i
C/C=C/CC(C)C(O)C1C(=O)NC(CC)C(=O)N(C)CC(=O)N(C)C(CC(C)C)C(=O)NC(C(C)C)C(=O)N(C)C(CC(C)C)C(=O)NC(C)C(=O)NC(C)C(=O)N(C)C(CC(C)C)C(=O)N(C)C(CC(C)C)C(=O)N(C)C(C(C)C)C(=O)N1C (stereo unspecified)	i	i	+	.
CC(C)NC(=O)Nc1cccc2c1O[C@H](CN(C)Cc1ccccc1)[C@H](C)CN([C@@H](C)CO)C2=O	i	i	i	i
COc1cccc(CNc2nc3ccccc3n2CCN2CCOCC2)c1O	i	i	i	i
C[C@@H]1O[C@@H](O[C@H]2[C@@H]3C=CO[C@@H](O[C@@H]4O[C@H](CO)[C@@H](O)[C@H](O)[C@H]4O)[C@@H]3[C@@]3(CO)O[C@@H]23)[C@H](OC(=O)/C=C/c2ccccc2)[C@H](OC(=O)/C=C/c2ccccc2)[C@H]1O	i	i	i	i
C[C@H](CO)N1C[C@H](C)[C@H](CN(C)C(=O)Nc2ccccc2)OCCCC[C@H](C)Oc2ccc(NC(=O)CCC(F)(F)F)cc2C1=O	i	i	+	i
C[C@@H]1CCCCO[C@H](CN(C)C(=O)c2ccccc2)[C@@H](C)CN([C@H](C)CO)C(=O)c2cc(NC(=O)Nc3ccc4c(c3)OCO4)ccc2O1	i	i	i	i
Cc1cccc(NC(=O)CCC(=O)O)c1	i	i	i	+
O=C(CSc1nc(O)cc(=O)n1-c1ccccc1)N1CCc2ccccc21	i	+	i	i
C[C@H](CO)N1C[C@H](C)[C@H](CN(C)C(=O)Nc2ccccc2)Oc2ncc(-c3cccc(C(F)(F)F)c3)cc2C1=O	i	i	+	+
C[C@H](CO)N1C[C@H](C)[C@H](CN(C)C(=O)CCC(F)(F)F)OCCCC[C@H](C)Oc2ccc(NC(=O)c3ccncc3)cc2C1=O	i	i	+	+
CN(CC(=O)O)C(=O)c1ccc(S(=O)(=O)N2CCCC2)cc1	i	i	i	i
C[C@@H]1CN([C@@H](C)CO)C(=O)Cc2cc(NC(=O)Nc3cccc4ccccc34)ccc2O[C@@H]1CN(C)Cc1ccc(C(=O)O)cc1	i	i	i	i
CC(C)NC(=O)N(C)C[C@H]1OCCCC[C@@H](C)Oc2ccc(NC(=O)c3ccncc3)cc2C(=O)N([C@@H](C)CO)C[C@H]1C	i	i	+	i
Cc1ccc(CC(c2nc3ccccc3[nH]2)C(C)c2nc3ccccc3[nH]2)cc1 (stereo unspecified)	i	i	i	i
C[C@@H]1CCCCO[C@@H](CN(C)C(=O)Nc2ccc(C(F)(F)F)cc2)[C@@H](C)CN([C@H](C)CO)C(=O)c2cc(NS(C)(=O)=O)ccc2O1	i	i	i	i
C[C@@H]1CN([C@@H](C)CO)C(=O)c2cc(NC(=O)CCC(F)(F)F)ccc2O[C@@H](C)CCCCO[C@H]1CN(C)C(=O)CCC(F)(F)F	i	i	+	i
CN(CC(=O)Nc1ccccc1[N+](=O)[O-])S(=O)(=O)c1ccccc1	i	i	i	i
CC1Oc2c3c(c4c(-c5ccccc5)cc(=O)oc4c2C(=O)C1C)OC(C)(C)C=C3 (stereo unspecified)	i	i	+	i
CC1(C)CC[C@]2(C(=O)OC3OC(CO)C(OC4OC(CO)C(O)C(O)C4O)C(O)C3O)CC[C@]3(C)C(=CCC4[C@@]5(C)CC[C@H](OC6OC(C(=O)O)C(O)C(O)C6O)C(CO)(CO)C5CC[C@]43C)[C@@H]2C1 (stereo partly specified)	i	i	i	i
CCOc1ccc(NC(=O)C(C)Sc2ncnc3sc(-c4ccccc4)cc23)cc1 (stereo unspecified)	i	i	i	+
C[C@@H]1CN([C@@H](C)CO)C(=O)c2cccc(NC(=O)c3cnccn3)c2O[C@H]1CN(C)C(=O)Nc1ccccc1	i	i	+	+
C[C@@H]1CCCCO[C@@H](CN(C)C(=O)Nc2ccc(C(F)(F)F)cc2)[C@H](C)CN([C@H](C)CO)C(=O)c2cc(NS(C)(=O)=O)ccc2O1	i	i	i	i
SMILES	STAT3 SMM	mut p53 SMM	NFkB SMM	Myc binder
Cc1noc(C)c1NC(=O)Nc1ccc2c(c1)C(=O)N([C@@H](C)CO)C[C@@H](C)[C@H](CN(C)C(=O)C1CCCCC1)OCCCC[C@H](C)O2	i	i	+	+
C[C@@H]1CN([C@H](C)CO)C(=O)c2cccc(NC(=O)Nc3ccc(C(F)(F)F)cc3)c2O[C@@H]1CN(C)C(=O)NC1CCCCC1	i	i	+	+
O=C(NCCO)C1=C[C@H](Oc2ccccc2I)[C@@H](O)[C@H](N(Cc2ccco2)C(=O)Cc2ccccc2)C1	i	i	i	i
Cc1c(C(=O)N(C)C2CCCCC2)sc2nc3ccc(N)cc3n12	i	i	i	+
C[C@H]1CN([C@@H](C)CO)C(=O)c2cccc(NC(=O)Nc3ccc(C(F)(F)F)cc3)c2O[C@@H]1CN(C)CC1CC1	+	i	i	i
CN(C/C=C/c1ccccc1[N+](=O)[O-])CCc1ccccn1	i	i	i	i
C[C@H](CO)N1C[C@H](C)[C@H](CN(C)C(=O)c2ccccc2)OCCCC[C@H](C)Oc2ccc(NC(=O)Nc3ccc4c(c3)OCO4)cc2C1=O	i	+	i	+
CCOC(=O)c1sc(NC(=O)c2cc(-c3ccccn3)nc3ccccc23)c(C(=O)OCC)c1C	i	i	i	i
C[C@H](CO)N1C[C@H](C)[C@H](CN(C)C(=O)Nc2ccc(C(F)(F)F)cc2)OCCCC[C@H](C)Oc2ccc(NC(=O)Nc3ccc(F)cc3)cc2C1=O	i	i	+	i
COC1CC(OC2C(C)OC(OC3C(C)OC(OC4C(C)OCC(OC5C(O)C(O[C@H]6CC[C@@]7(C)C(=CC[C@]8(O)C7CC(OC(=O)c7ccccc7)[C@@]7(C)[C@]8(O)CC[C@@]7(O)C(C)=O)C6)OC(CO)C5OC5OC(CO)C(O)C(O)C5O)C4OC)CC3OC)CC2OC)OC(C)C1O (stereo partly specified)	i	i	+	+
